Records with an inconclusive call do not appear. Activity calls are given as the source filed them. Rule for the calls, unless noted: active = hit-call score of the fitted dose curve at least 0.9, where 1 is the maximum; inactive = score below 0.9.
Key:
[1] = target: Transcriptional activator Myb (Homo sapiens) (UniProt P10242); test: ATG_Myb_CIS: Attagene CIS-FACTORIAL HepG2 Assay for human Myeloblastosis (Myb) Proto-Oncogene Transcription Factor (AID 2282986); details: HepG2 Attagene CIS-FACTORIAL Myb reporter transcription; actives raise or lower the signal
Procedure, shortened: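 Endogenous transcription factor activity at a Myb-responsive cis element is reported in human liver HepG2 cells after 24 h chemical treatment. Reporter mRNA is detected by RT-PCR and capillary electrophoresis fluorescence, with DMSO as baseline.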

[2] = target: Nuclear respiratory factor 1 (Homo sapiens) (UniProt Q16656); test: ATG_NRF1_CIS: Attagene CIS-FACTORIAL HepG2 Assay for human Nuclear Respiratory Factor 1 (NRF1) Orphan Gene (AID 2282987); details: HepG2 NRF1 cis-element reporter, Attagene multiplex; actives raise or lower the signal
Procedure, shortened: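 Human hepatoma HepG2 cells carrying transfected promoter-regulated reporter units were incubated with test chemicals for 24 h. Reporter transcripts were measured by RT-PCR plus capillary electrophoresis, and endpoints derived by bidirectional fitting with DMSO as baseline.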

[3] = ATG_NFI_CIS: Attagene CIS-FACTORIAL HepG2 Assay for human Nuclear Factor I (NFI) (AID 2282989); details: HepG2 cis-regulatory reporter, NFI response element transcription; actives raise or lower the signal
Procedure, shortened: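 Transfected HepG2 liver cells, exposed 24 h, supplied total RNA for oligo(dT) reverse transcription and reporter-specific PCR. Labelled, HpaI-cut fragments were sized by capillary electrophoresis; DMSO set the baseline for bidirectional fitting.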

[4] = target: Myc proto-oncogene protein (Homo sapiens) (UniProt P01106); test: ATG_Myc_CIS: Attagene CIS-FACTORIAL HepG2 Assay for human Myelocytomatosis (Myc) Proto-Oncogene Transcription Factor (AID 2282990); details: HepG2, Attagene cis-reporter transcription factor activity; actives raise or lower the signal
Procedure, shortened: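 HepG2, transient MRTU transfection (cis promoters, endogenous TFs); 24 h dosing; TriZol RNA → oligo(dT) RT → PCR → 6-FAM primer extension → HpaI cut → CE. Bidirectional fit vs DMSO.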

[5] = target: Hepatocyte nuclear factor 4-alpha (Homo sapiens) (UniProt P41235); test: ATG_HNF4a_TRANS: Attagene TRANS-FACTORIAL HepG2 Assay for human Hepatocyte Nuclear Factor 4 alpha (HNF4a) (AID 2282982; active = hit-call score of the fitted dose curve at least 0.9, where 1 is the maximum); details: HepG2 HNF4a transactivation reporter, mRNA readout
Procedure, shortened: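 Multiplexed reporter assay: transfected HepG2, 24 h exposure, total RNA → oligo(dT) RT → PCR → 6-FAM extension → HpaI digest → CE fluorescence. DMSO = negative control.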

[6] = ATG_M_06_TRANS: Attagene TRANS-FACTORIAL HepG2 Assay for M06 Transcription Factor (Internal Marker) (AID 2282983; active = hit-call score of the fitted dose curve at least 0.9, where 1 is the maximum;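 note: reporter transcript level by RT-PCR then capillary electrophoresis fluorescence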); details: HepG2 Attagene TRANS M06 internal marker reporter
Procedure, shortened: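 Background-control reporter readout: after 24 h chemical exposure of transiently transfected HepG2 (GAL4-UAS reporter units), mRNA quantified by RT-PCR with fluorescent labeling and capillary electrophoresis. Gain-of-signal fitting against DMSO baseline.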

[7] = target: Nuclear receptor subfamily 4 group A member 2 (Homo sapiens) (UniProt P43354); test: ATG_NURR1_TRANS: Attagene TRANS-FACTORIAL HepG2 Assay for human Nuclear Receptor Related Protein 1 (NURR1) (AID 2282985; active = hit-call score of the fitted dose curve at least 0.9, where 1 is the maximum); details: HepG2 Attagene TRANS reporter, mRNA readout
Procedure, shortened: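 Measures transcriptional activation by an exogenous NR-Gal4 chimera in transfected HepG2 liver cells. After 24 h, reporter RNA is reverse-transcribed, amplified and resolved by capillary electrophoresis; DMSO defines baseline.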

[8] = ATG_M_32_TRANS: Attagene TRANS-FACTORIAL HepG2 Assay for M32 Transcription Factor (Internal Marker) (AID 2282984; active = hit-call score of the fitted dose curve at least 0.9, where 1 is the maximum;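 note: transcript level of a background control reporter unit measured by RT-PCR and capillary electrophoresis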); details: HepG2 Attagene TRANS M32 internal marker reporter
Procedure, shortened: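 Cell-based TRANS-format assay in HepG2: exogenous chimeric GAL4 reporter units transiently expressed, compounds applied 24 h. Reporter mRNA detected by RT-PCR plus capillary electrophoresis; this readout is an internal background marker.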

Chain of Nuclear respiratory factor 1 (Homo sapiens) (Q16656 whole entry, looked up): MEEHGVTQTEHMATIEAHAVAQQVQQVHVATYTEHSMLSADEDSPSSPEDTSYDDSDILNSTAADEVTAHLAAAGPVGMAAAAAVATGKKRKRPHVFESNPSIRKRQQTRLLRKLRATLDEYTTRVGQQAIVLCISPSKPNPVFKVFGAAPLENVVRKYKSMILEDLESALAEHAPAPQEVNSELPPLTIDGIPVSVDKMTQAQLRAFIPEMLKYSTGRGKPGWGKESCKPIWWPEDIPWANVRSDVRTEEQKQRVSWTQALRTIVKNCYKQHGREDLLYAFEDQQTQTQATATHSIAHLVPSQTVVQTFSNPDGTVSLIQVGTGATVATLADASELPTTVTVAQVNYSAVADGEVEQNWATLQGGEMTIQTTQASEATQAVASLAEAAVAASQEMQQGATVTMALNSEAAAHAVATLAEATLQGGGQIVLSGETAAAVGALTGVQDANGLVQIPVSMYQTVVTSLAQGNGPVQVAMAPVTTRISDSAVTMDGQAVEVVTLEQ
Chain of Hepatocyte nuclear factor 4-alpha (Homo sapiens) (P41235 whole entry, looked up): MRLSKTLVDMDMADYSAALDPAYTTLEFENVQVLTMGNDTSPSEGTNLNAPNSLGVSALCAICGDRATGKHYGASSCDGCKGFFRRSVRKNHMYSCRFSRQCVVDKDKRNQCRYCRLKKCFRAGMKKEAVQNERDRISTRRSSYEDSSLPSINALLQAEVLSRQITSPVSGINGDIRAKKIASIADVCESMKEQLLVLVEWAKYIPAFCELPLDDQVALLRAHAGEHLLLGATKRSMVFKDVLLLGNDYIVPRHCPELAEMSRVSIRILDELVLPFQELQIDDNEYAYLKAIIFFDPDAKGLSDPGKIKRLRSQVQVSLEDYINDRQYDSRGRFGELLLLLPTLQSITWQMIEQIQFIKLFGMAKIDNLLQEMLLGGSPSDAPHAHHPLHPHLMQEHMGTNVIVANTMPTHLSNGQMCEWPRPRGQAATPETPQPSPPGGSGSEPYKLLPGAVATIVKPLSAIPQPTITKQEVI
Chain of Myc proto-oncogene protein (Homo sapiens) (P01106 whole entry, looked up): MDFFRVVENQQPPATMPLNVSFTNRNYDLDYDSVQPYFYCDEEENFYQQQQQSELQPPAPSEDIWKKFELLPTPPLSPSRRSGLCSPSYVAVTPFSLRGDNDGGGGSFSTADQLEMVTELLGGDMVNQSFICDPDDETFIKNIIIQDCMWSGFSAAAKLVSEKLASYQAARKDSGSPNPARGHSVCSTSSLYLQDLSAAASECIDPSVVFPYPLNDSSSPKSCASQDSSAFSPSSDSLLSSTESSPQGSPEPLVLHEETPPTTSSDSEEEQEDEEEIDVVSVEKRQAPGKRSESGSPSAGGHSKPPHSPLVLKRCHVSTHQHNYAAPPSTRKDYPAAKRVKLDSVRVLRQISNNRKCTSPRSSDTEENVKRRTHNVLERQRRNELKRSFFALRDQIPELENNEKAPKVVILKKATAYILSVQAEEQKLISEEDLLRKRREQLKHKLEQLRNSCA
Chain of Transcriptional activator Myb (Homo sapiens) (P10242 whole entry, looked up): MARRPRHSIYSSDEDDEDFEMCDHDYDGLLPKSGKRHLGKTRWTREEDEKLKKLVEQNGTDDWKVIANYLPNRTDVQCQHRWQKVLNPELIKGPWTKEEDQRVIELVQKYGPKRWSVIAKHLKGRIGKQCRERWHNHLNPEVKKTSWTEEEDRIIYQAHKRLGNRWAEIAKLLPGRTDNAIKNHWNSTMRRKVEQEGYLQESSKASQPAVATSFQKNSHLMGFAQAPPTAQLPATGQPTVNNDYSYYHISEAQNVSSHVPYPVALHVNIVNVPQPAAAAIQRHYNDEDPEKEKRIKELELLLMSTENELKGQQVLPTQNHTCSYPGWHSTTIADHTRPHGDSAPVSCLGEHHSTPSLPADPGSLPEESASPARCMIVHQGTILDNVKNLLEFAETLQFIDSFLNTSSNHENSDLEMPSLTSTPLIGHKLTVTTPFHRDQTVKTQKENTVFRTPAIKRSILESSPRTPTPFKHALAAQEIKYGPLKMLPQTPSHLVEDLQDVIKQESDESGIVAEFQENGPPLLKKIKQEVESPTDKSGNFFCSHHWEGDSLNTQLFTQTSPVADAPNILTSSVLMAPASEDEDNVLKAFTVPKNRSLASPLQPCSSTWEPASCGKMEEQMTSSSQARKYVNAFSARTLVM
Chain of Nuclear receptor subfamily 4 group A member 2 (Homo sapiens) (P43354 whole entry, looked up, the tested form may be a part): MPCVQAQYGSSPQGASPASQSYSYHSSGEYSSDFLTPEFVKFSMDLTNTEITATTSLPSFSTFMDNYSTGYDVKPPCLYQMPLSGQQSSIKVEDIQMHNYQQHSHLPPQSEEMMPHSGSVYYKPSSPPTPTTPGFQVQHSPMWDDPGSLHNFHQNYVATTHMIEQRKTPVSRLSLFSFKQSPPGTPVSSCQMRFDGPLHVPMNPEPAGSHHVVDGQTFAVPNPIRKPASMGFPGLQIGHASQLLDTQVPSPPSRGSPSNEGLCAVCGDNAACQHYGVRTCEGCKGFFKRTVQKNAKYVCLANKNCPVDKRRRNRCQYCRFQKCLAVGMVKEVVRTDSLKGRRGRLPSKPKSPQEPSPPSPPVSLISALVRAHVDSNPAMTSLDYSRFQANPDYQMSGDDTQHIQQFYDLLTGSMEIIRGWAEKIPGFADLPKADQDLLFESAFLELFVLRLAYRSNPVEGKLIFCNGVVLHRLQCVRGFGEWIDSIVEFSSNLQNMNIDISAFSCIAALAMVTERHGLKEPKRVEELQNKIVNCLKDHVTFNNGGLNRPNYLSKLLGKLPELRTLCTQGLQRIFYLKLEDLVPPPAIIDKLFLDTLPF

SMILES | outcome [1] | outcome [2] | outcome [3] | outcome [4] | outcome [5] | outcome [6] | outcome [7] | outcome [8] | AC50 [7] | AC50 [2]
CCn1nc(Cc2ccccc2)cc1C1CCN(C[C@H]2C[C@H](N(C)[C@@H](C(=O)O)C(C)C)C[C@@H]2c2cccc(F)c2)CC1 | inactive | inactive | inactive | inactive |  |  |  |  |  | 
CC(C)CC(C)(O)C#CC(C)(O)CC(C)C (stereo not drawn) | inactive | inactive | inactive | inactive |  |  |  |  |  | 
O=C(O)CCN(C1(C(=O)NO)CCCC1)S(=O)(=O)c1ccc(Oc2ccc(F)cc2)cc1 | inactive | inactive | inactive | inactive | inactive |  |  |  |  | 
CC1=CC(=O)CC(C)(C)C1 | inactive | inactive | inactive | inactive |  | inactive |  |  |  | 
CCCCCCCCO | inactive | inactive | inactive | inactive | inactive |  |  |  |  | 
C1=CCCC=CCCC=CCC1 | inactive | inactive | inactive | inactive |  | inactive |  |  |  | 
CCCC(=O)OCC | inactive | inactive | inactive | inactive | inactive |  | inactive |  |  | 
Cc1ccc(N)cc1O |  | inactive | inactive | inactive | inactive | inactive |  |  |  | 
Cn1c(=O)c2c(ncn2C)n(C)c1=O |  | inactive | inactive | inactive | inactive |  | inactive | inactive |  | 
CCOc1cccc(-n2cc(C(=O)N3CCN(c4cc(C(=O)O)c5ccccc5c4)CC3)nc2-c2ccc(C)cc2)c1 |  |  | inactive | inactive |  | inactive |  | inactive | 45 µM (active) | 22.7 µM (active)
CCOCCO | inactive | inactive | inactive | inactive |  | inactive |  |  |  | 
CC(C)CCCCCCOC(=O)c1ccc(C(=O)OCCCCCCC(C)C)c(C(=O)OCCCCCCC(C)C)c1 | inactive | inactive | inactive | inactive |  | inactive |  |  |  | 
COc1ccc2sc(C(=O)Nc3nnn[nH]3)c(OC(C)C)c2c1 |  | inactive | inactive | inactive |  | inactive | inactive | inactive |  | 
CCCCCCCCCCCCCCCO | inactive | inactive | inactive | inactive |  | inactive |  | inactive |  | 

Source: PubChem BioAssay (EPA / NIEHS)
